In the library only some 1.3% were active in any assay of this set; here they are far more common.
Giardia FBPA inh-1: qHTS Assay for Inhibitors of Fructose-1,6-bisphosphate Aldolase from Giardia Lamblia; A8B2U2; purified Giardia FBPA; Potency, µM (titrated, usually from 59.6 µM), without a hit: at the top dose activity, negative = inhibition, most hits filed as inhibitors; 0.71% of 290,000 active; note: nearly all actives have a fitted effect of over 55% in size
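Giardia FBPA (40 nM reagent) was preincubated 10 min at RT with compound (up to 57.5 uM final), then substrate plus GAPDH/TPI/NAD/arsenate coupling system with diaphorase/resazurin was added; resorufin fluorescence (525/598 nm) was read after 20 min.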
LmPK inh: qHTS Assay for Inhibitors of Leishmania Mexicana Pyruvate Kinase (LmPK); Q27686; purified LmPK, Kinase-Glo ATP luminescence, 1 h; Potency, µM (doses to about 57.5 µM), for the others: top-dose activity change, negative = inhibition, usual class: inhibitors; 0.37% of 290,000 active
Target sequence (Q27686 whole entry, looked up): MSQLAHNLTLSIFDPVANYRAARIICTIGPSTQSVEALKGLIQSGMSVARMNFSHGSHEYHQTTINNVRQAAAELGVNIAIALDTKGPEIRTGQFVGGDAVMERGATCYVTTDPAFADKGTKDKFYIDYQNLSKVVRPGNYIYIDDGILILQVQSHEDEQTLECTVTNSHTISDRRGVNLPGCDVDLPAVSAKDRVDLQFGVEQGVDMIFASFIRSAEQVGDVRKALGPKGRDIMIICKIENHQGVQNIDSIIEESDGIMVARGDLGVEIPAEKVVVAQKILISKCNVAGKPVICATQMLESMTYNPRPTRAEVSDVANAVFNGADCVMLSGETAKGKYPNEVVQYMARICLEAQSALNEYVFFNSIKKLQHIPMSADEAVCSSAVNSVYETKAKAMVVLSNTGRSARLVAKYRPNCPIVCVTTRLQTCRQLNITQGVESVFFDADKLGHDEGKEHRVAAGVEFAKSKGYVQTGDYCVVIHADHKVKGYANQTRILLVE
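ATP generated from ADP (0.1 mM) and PEP (0.5 mM) by 0.1 nM LmPK over 1 h at room temperature (pH 7.2 imidazole buffer) was detected by coupled luciferase luminescence. Values were normalized to uninhibited and no-enzyme wells.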
AmpC inh no detg: qHTS Inhibitors of AmpC Beta-Lactamase (assay without detergent). AmpC nitrocefin hydrolysis, absorbance 480 nm, 0.0001% Triton. AID 485341, 2010. 0.52% of 330,000 active. Potency, µM (series often up to 57.1 µM), inactives show top-dose activity change, negative = inhibition, usual class: inhibitors. P00811;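 note: plate controls were no compound for no effect and no enzyme for full effect; nearly all actives have a fitted effect of over 20% in size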
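AmpC (5.3 nM in the dispensed reagent) in 20 mM phosphate pH 7.0 with 0.01% (detergent screen) or 0.0001% Triton X-100 was preincubated with compounds for 15 min at room temperature. Nitrocefin was then added from an 800 uM solution, and hydrolysis was followed at 480 nm.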
AmpC inh detg: qHTS Inhibitors of AmpC Beta-Lactamase (assay with detergent) | P00811 | AmpC hydrolysis of nitrocefin, absorbance 480 nm, 0.01% Triton | Potency, µM (titrated, usually from 114 µM), inactives show at the highest dose activity change, negative = inhibition, usual class: inhibitors | 0.041% of 370,000 active;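 note: 0% = no-compound wells and -100% = no-enzyme wells; nearly all actives have a fitted effect of over 25% in size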
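AmpC (5.3 nM in the dispensed reagent) in 20 mM phosphate pH 7.0 with 0.01% (detergent screen) or 0.0001% Triton X-100 was preincubated with compounds for 15 min at room temperature. Nitrocefin was then added from an 800 uM solution, and hydrolysis was followed at 480 nm.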
AMA1-RON2 inh: qHTS for Inhibitors of AMA1-RON; Towards Development of Antimalarial Drug Lead: Primary Screen; AlphaScreen AMA1-biotinylated RON2 peptide binding; Potency, µM (titrated, usually from 58.2 µM), inactives show at the highest dose activity change, negative = inhibition, hits mostly inhibitors; 0.2% of 360,000 active;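 note: 0% = vehicle wells and -100% = peptide control; nearly all actives have a fitted effect of over 45% in size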
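AMA1 (3D7) with his tag at 25 nM final met compounds first, then biotinylated RON2 peptide at 25 nM; detection used donor plus acceptor beads, 10 µg/mL apiece, read by AlphaScreen after 30 min at room temperature.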
Giardia growth: qHTS Assay for Inhibitors of Fructose-1,6-bisphosphate Aldolase from Giardia Lamblia: Giardia lamblia growth inhibition; Giardia lamblia trophozoite growth inhibition; Potency, µM (top dose mostly 57.5 µM), for the others: at the top dose activity change, negative = inhibition, most hits filed as inhibitors; shares compounds with Giardia FBPA inh-1; AID 2785, 2010; 5% of 1,500 active;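 note: trophozoites exposed to compound for 48 h at 37 °C; nearly all actives have a fitted effect of over 70% in size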
Mammal cell tox: qHTS Assay for Inhibitors of Fructose-1,6-bisphosphate Aldolase from Giardia Lamblia: Mammalian cellular toxicity | shares compounds with Giardia FBPA inh-1 | Potency, µM (series often up to 57.5 µM), for the others: at the top dose viability change, negative = toxicity, usual class: inhibitors | AID 2786, 2010 | 4% of 1,500 active | mammalian cell viability counter-screen, qHTS;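 note: Chinese hamster ovary cells used as mammalian cytotoxicity surrogate; viability measured as cellular ATP by luminescence; compound exposure lasted 48 h before reading; nearly all actives have a fitted effect of over 60% in size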
Giardia FBPA inh-2: qHTS Assay for Inhibitors of Fructose-1,6-bisphosphate Aldolase from Giardia Lamblia: Primary screen confirmation; shares compounds with Giardia FBPA inh-1; purified Giardia aldolase enzyme activity, qHTS; Potency, µM (doses to about 57.5 µM), for inactives: at the top dose activity change, negative = inhibition, most hits filed as inhibitors; 5% of 1,500 active; note: nearly all actives have a fitted effect of over 45% in size
Rabbit aldolase: qHTS Assay for Inhibitors of Fructose-1,6-bisphosphate Aldolase from Giardia Lamblia: Rabbit FBPA Selectivity | shares compounds with Giardia FBPA inh-1 | Rabbit muscle FBPA enzyme inhibition, selectivity counter-screen | Potency, µM (top dose mostly 57.5 µM), inactives show at the top dose activity, negative = inhibition, actives largely listed as inhibitors | 4% of 1,500 active | AID 2794, 2010; note: nearly all actives have a fitted effect of over 60% in size
GAPDH coupling: qHTS Assay for Inhibitors of Fructose-1,6-bisphosphate Aldolase from Giardia Lamblia: Coupling assay counterscreen confirmation; Potency, µM (highest dose often 57.5 µM), without a hit: at the highest dose activity change, negative = inhibition, actives largely listed as inhibitors; shares compounds with Giardia FBPA inh-1; GAPDH coupling enzyme counterscreen, biochemical, qHTS; 6% of 1,500 active; note: nearly all actives have a fitted effect of over 55% in size
The depositor's hits bear a star; u = inconclusive; x = not tested or not shown; [ ] = dose if it differs, or a comment. Calls come from the whole dose curve; as a rule, active = well fitted curve in the direction sought with a large enough effect; inconclusive = small, poorly fitted or top-dose-only effect, or another doubt; inactive = no such curve, though single readings can be large; an effect the other way counts as inactive or inconclusive. Unless noted, % is set by controls: 0 for no effect and ±100 for the full control effect; potency is the fitted concentration of half-maximal effect.

SMILES | Giardia FBPA inh-1 | LmPK inh | AmpC inh no detg | AmpC inh detg | AMA1-RON2 inh | Giardia growth | Mammal cell tox | Giardia FBPA inh-2 | Rabbit aldolase | GAPDH coupling
CNc1nc(-c2ccccc2)[n+](-c2ccc(C)cc2)s1 | 13µM* | 22µM* | -10% | 0% | -25% | u | -15% | u | 10µM* | 6%
CC1CN(CCCCN2C(=O)c3ccccc3C2=O)CC(C)O1 (configuration not stated) | 22µM* | 1% | -2%[11.4 µM] | -12% | -18% | u | 18% | 2% | 2% | 2%
COc1ccc(CC2=C(O)c3ccccc3C(=O)C2=O)cc1 | -20% | 2% | -15% | 0% | -1% | x | x | x | x | x
O=C(Nc1ccc(N2CCOCC2)c(Cl)c1)c1ccc(Cl)cc1 | 16µM* | 0% | -39% | 13% | 1% | u | -1% | u | u | u
Cc1cc(C)cc(OCC(=O)Nc2nc3c(s2)CC(C(C)(C)C)CC3)c1 (configuration not stated) | x | x | x | 2% | x | x | x | x | x | x
CCCCC(=O)N/N=C/c1c(O)n(-c2cccc3ccccc23)c(=O)[nH]c1=O | 16µM* | 2% | -27% | 6% | 54% | 90% | 6% | 9% | -9% | 2%
COC(=O)[C@H](Cc1ccccc1)NC(=O)O[C@@H]1C(=O)c2cc(Br)ccc2O[C@H]1c1ccc2c(c1)OCO2 | 0% | x | x | x | x | x | x | x | x | x
Cc1cccc(S(=O)(=O)Nc2cccc(-c3ccc(N4CCCCC4)nn3)c2)c1 | x | x | x | 2% | x | x | x | x | x | x
O=C(Cn1cc2c(n1)CCCCC2)NCc1ccccc1 | -4% | -1% | -4% | u | 12% | x | x | x | x | x
COc1ccc(CCn2c(NN)nc3c2c(=O)[nH]c(=O)n3C)cc1 | 5µM* | -8% | -9% | 2% | 68% | 1%[10.4 µM] | -11% | 32µM* | u | 25µM*
C[C@]1(O)CCC2C3CC[C@@H]4CC(=O)CC[C@]4(C)C3CC[C@@]21C (some centres not stated) | x | x | 20% | x | -2% | x | x | x | x | x
CCOC(=O)C1=C(C)Nc2ccccc2N=C1NC(=O)c1cccc(S(=O)(=O)N(C)C)c1 | 6% | 14% | -14% | -15% | -9% | x | x | x | x | x
N#Cc1ccc(Cl)cc1NC(=O)CNCc1cccs1 | 16µM* | -3% | -11% | 2% | 60% | u | 9% | 2% | 4% | 8%
CC(=O)N1CCN(C(=S)NC(=O)c2ccc(S(=O)(=O)N3CCOCC3)cc2)CC1 | 14µM* | 7% | -21% | 0% | 15% | -7%[10.4 µM] | 3% | 9% | 11% | 5%
Cc1cccc(N2N=C(C(=O)N3Cc4ccccc4CC3C(N)=O)CCC2=O)c1 (configuration not stated) | x | x | 2% | x | 11% | x | x | x | x | x

Source: PubChem (National Center for Advancing Translational Sciences (NCATS))
